Results as given in PMC7862700, “An all-to-all approach to the identification of sequence-specific readers for epigenetic DNA modifications on cytosine”.

Assays:
Experiment in all cases: DAPPL (digital affinity profiling via proximity ligation, sequencing); 10 mM Tris-HCl pH 7.5, 50 mM NaCl, 1 mM DTT, 4% glycerol, room temperature, 30 min; GST-TFs on glutathione beads, 16-mer random dsDNA library, 0.1% formaldehyde crosslink after washing; high values mean tight binding
Settings in all cases: protein: recombinant; tags: N-terminal GST; dsDNA, one strand shown
ELF3 = target: T1, ELF3 (Homo sapiens, UniProt P78545 1-371)
T1 sequence: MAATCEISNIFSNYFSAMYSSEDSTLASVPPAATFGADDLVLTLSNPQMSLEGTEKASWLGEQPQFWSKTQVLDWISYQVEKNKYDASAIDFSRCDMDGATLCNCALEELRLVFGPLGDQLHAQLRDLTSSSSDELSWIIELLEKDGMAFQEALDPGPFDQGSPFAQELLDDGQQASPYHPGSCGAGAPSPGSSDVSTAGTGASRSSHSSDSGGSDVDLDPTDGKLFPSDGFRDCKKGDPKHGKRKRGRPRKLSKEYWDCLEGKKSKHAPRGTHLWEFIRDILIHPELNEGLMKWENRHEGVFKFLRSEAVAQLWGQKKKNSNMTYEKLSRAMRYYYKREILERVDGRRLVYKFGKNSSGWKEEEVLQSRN
Outline: (§1)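 A tag-only sample was pooled with DNA-barcoded human transcription factors that had been expressed in yeast as GST fusions and captured on glutathione beads. The pools were incubated for 30 min at room temperature with 200 nmole of a random double-stranded 16-mer DNA library in Tris/NaCl/DTT/glycerol buffer, then washed, crosslinked with 0.1% formaldehyde, proximity-ligated (BsaI/T4 ligase, 1 h, 37 °C), PCR-amplified and sequenced on an Illumina NextSeq500. Binding signal is each hexamer's read frequency for a factor divided by its frequency for the tag-only sample.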

ETV1 = ETV1 (Homo sapiens, UniProt P50549 1-477)
Chain of ETV1 (P50549 whole entry): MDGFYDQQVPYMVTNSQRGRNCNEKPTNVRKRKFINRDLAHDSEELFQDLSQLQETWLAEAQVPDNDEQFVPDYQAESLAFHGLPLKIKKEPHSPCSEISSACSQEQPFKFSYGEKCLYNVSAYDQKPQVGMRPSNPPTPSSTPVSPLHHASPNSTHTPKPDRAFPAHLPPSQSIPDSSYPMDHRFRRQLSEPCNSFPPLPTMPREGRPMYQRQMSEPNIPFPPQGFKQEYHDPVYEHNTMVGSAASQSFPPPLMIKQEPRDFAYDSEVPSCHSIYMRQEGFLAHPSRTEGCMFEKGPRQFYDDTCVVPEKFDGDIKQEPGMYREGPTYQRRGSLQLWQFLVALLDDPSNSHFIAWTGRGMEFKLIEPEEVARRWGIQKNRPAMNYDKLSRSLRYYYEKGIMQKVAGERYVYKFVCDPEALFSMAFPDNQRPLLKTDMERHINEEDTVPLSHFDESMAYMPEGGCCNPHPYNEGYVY
Outline: as §1

ERF = target: T2, ERF (Homo sapiens, UniProt P50548 1-548)
T2 sequence: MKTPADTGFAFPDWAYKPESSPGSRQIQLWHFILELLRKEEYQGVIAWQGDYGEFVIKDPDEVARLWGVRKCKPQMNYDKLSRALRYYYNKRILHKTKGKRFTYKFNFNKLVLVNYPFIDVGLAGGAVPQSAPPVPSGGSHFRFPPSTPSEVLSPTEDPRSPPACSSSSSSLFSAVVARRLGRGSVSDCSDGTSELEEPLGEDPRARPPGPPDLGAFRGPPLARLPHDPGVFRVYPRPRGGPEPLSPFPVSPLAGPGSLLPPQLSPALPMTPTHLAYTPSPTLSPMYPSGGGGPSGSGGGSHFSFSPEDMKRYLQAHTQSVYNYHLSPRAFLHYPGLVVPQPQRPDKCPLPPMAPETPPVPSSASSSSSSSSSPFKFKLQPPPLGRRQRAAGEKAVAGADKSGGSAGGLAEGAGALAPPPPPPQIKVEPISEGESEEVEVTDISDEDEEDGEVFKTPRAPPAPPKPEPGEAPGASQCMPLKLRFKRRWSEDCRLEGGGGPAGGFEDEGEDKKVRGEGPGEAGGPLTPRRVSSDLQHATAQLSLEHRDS
Outline: as §1

ETV3L = target: T3, ETV3L (Homo sapiens, UniProt Q6ZN32 1-361)
T3 sequence: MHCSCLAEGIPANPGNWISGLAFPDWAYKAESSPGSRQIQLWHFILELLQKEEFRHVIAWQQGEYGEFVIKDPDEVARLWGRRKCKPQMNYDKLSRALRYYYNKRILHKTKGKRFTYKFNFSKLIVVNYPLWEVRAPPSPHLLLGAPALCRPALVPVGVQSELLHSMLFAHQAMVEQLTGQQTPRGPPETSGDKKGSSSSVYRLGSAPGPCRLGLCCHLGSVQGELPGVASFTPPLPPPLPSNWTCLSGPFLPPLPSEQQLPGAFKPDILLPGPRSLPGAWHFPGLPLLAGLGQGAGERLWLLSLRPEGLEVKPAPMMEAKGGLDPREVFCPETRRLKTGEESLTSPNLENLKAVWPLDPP
Outline: as §1

ETS2 = target: T4, ETS2 (Homo sapiens, UniProt P15036 1-469)
T4 sequence: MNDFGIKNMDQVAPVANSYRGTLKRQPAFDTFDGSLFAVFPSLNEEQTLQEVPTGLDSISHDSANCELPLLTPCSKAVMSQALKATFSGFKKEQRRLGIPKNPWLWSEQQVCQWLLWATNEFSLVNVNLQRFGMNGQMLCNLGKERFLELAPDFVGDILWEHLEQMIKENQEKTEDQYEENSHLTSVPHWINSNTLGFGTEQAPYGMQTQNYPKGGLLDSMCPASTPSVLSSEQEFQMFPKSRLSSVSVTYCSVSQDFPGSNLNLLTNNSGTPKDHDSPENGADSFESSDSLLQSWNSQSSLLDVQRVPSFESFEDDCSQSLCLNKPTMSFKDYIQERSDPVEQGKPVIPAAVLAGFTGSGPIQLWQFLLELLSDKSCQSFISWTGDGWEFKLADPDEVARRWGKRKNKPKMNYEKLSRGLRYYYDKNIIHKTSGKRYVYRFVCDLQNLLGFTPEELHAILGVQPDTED
Outline: as §1

SPDEF = target: T5, SPDEF (Homo sapiens, UniProt O95238 1-335)
T5 sequence: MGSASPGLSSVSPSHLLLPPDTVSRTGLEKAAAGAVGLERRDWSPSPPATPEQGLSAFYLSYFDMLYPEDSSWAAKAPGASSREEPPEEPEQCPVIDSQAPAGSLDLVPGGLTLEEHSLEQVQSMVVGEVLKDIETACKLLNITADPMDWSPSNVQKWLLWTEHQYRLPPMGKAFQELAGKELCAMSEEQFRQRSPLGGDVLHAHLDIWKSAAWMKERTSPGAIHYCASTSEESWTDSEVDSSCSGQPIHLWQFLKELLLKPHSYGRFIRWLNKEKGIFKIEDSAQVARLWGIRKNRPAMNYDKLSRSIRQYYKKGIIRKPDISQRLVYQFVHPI
Outline: as §1

ETV7 = target: T6, ETV7 (Homo sapiens, UniProt Q9Y603 1-341)
T6 sequence: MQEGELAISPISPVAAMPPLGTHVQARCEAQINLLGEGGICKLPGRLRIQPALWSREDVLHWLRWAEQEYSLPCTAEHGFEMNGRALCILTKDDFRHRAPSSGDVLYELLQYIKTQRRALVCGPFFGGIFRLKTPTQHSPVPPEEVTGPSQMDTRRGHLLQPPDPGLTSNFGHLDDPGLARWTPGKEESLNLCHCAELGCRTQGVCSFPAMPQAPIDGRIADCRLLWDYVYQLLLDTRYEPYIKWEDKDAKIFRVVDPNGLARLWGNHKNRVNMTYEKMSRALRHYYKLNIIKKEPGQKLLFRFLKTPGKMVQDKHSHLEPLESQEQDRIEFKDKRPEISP
Outline: as §1

ETV3 = target: T7, ETV3 (Homo sapiens, UniProt P41162-2 1-143)
T7 sequence: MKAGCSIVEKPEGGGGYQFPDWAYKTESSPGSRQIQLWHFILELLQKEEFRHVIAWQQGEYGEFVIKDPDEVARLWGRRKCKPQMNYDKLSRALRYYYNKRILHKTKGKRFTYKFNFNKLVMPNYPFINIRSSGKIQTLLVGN
Outline: as §1

ETV6 = ETV6 (Homo sapiens, UniProt P41212 1-452)
Chain of ETV6 (P41212 whole entry): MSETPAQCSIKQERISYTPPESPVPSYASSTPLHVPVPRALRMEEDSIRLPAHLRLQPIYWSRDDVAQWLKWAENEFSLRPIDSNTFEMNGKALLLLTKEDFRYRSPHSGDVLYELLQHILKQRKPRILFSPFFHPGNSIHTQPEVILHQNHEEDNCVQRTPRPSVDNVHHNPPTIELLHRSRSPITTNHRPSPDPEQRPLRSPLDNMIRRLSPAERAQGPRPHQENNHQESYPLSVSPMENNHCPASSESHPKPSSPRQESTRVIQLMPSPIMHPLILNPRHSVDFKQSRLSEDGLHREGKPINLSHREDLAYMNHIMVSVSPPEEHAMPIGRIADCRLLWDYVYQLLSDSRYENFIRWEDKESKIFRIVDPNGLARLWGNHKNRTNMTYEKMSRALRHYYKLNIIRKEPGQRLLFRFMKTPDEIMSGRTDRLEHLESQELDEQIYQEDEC
Outline: as §1

Which binding signal (ELF3) does the source give for TGTAAG here?
The binding signal was 1.3 fold enrichment (6-mer frequency, TF over GST control).

What about the binding signal (ETV1) of the same sequence?
Its binding signal is 1.06 fold enrichment (6-mer frequency, TF over GST control).

And the binding signal (ERF)?
Its binding signal is 1.11 fold enrichment (6-mer frequency, TF over GST control).

And the binding signal (ETV3L)?
The binding signal was 1.03 fold enrichment (6-mer frequency, TF over GST control).

What about the binding signal (ETS2) of the same sequence?
Its binding signal is 1.04 fold enrichment (6-mer frequency, TF over GST control).

What about the binding signal (SPDEF) of the same sequence?
The binding signal was 1.13 fold enrichment (6-mer frequency, TF over GST control).

And the binding signal (ETV7)?
Its binding signal is 1.04 fold enrichment (6-mer frequency, TF over GST control).

What about the binding signal (ETV3) of the same sequence?
The binding signal was 1.17 fold enrichment (6-mer frequency, TF over GST control).

What about the binding signal (ETV6) of the same sequence?
The binding signal was 1.14 fold enrichment (6-mer frequency, TF over GST control).
